Results reported in the supplement of paper PMC10981050.
Where “and” joins values, the source holds several entries; their conditions need not be identical. Equal entries are not always repeated. Structures can show the parent of a compound that is named as a salt.

Legend:
Test in all cases: cell viability relative to vehicle control; higher = less cytotoxic
Conditions in all cases: 10 µM
[1] = system: K562
Outline: (§1)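 Screening covered the Selleck bioactive, kinase and epigenetic probe libraries, less identity-inconsistent compounds, on CRISPR-edited mutant clones and isogenic wild-type clones of four leukaemia lines. Cells, at 2000 per well in 50 µL medium, received a single 10 µM acoustically dispensed dose. After 48 h the supernatant was removed and CellTiter-Glo luminescence was read. Viability was analysed in Genedata Screener as percent of the on-plate vehicle control.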

[2] = system: MARIMO
Outline: as §1

[3] = system: MOLM14
Outline: as §1

[4] = system: OCI-AML2
Outline: as §1

SMILES | cell viability ([1]; SRSF2 genotype: SRSF2 P95H/wt) | cell viability ([1]; SRSF2 genotype: SRSF2 wt/wt) [%] | cell viability ([2]; SRSF2 genotype: SRSF2 P95H/wt) [%] | cell viability ([2]; SRSF2 genotype: SRSF2 wt/wt) [%] | cell viability ([3]; SRSF2 genotype: SRSF2 P95H/wt) [%] | cell viability ([3]; SRSF2 genotype: SRSF2 wt/wt) [%] | cell viability ([4]; SRSF2 genotype: P95H/wt) [%] | cell viability ([4]; SRSF2 genotype: wt/wt) [%]
Cc1cc(C(=O)Nc2nc3cccc(Cl)c3n2[C@@H]2CCCCN(C(=O)/C=C/CN(C)C)C2)ccn1 [Nazartinib (EGF816, NVS-816)] | 74.5% and 75.6% | 69.3 | 27.6 | 35.6 | 53 | 48.9 | 44.4 | 56.7
CCn1cc(C(=O)O)c(=O)c2ccc(C)nc21 [Nalidixic acid (NegGram)] | 96.8% and 104% | 106 | 107 | 101 | 105 | 109 | 104 | 91.1
Cn1cc(C(=O)Nc2ccc3c(c2)OCCO3)c2ccccc2c1=O | 88.4% and 81.6% | 81.2 | 80.4 | 83.5 | 84.3 | 82.8 | 80.3 | 95.8
C=C(C)[C@@H]1CC[C@]2(C(=O)O)CC[C@]3(C)[C@H](CC[C@@H]4[C@@]5(C)CC[C@H](OC(=O)CC(C)(C)C(=O)O)C(C)(C)[C@@H]5CC[C@]43C)[C@@H]12 [Bevirimat] | 102% and 101% | 99.7 | 107 | 107 | 106 | 103 | 97 | 108
Cc1cn(-c2cc(NC(=O)c3ccc(C)c(Nc4nccc(-c5cnccn5)n4)c3)cc(C(F)(F)F)c2)cn1 [Radotinib] | 22.3% and 38.7% | 22.1 | 107 | 111 | 104 | 100 | 103 | 104
COc1cccc2c1C(=O)c1c(O)c3c(c(O)c1C2=O)C[C@@](O)(C(=O)CO)C[C@@H]3O[C@H]1C[C@H](N)[C@H](O[C@@H]2CCCCO2)[C@H](C)O1 [Pirarubicin] | 9.97% and 17.9% | 15.8 | 5.07 | 2.51 | 0.15 | 0.13 | 0.2 | 0.51
Cc1[nH]c2ccccc2c1CCNCc1ccc(/C=C/C(=O)NO)cc1 [Panobinostat (LBH589)] | 1.37% and 8.1% | 2.36 | 3.16 | 7.58 | 0.67 | 0.53 | 1.13 | 1.48
CCC(=O)OCC(=O)[C@@]1(OC(=O)CC)[C@@H](C)C[C@H]2[C@@H]3CCC4=CC(=O)C=C[C@]4(C)[C@@]3(Cl)[C@@H](O)C[C@@]21C [Beclomethasone dipropionate] | 87.4% and 91.4% | 87.7 | 90 | 97.8 | 86 | 93 | 105 | 117
c1coc(CNc2ncnc3[nH]cnc23)c1 [Kinetin (6-Furfuryladenine)] | 94.1% and 107% | 104 | 100 | 113 | 98.4 | 105 | 116 | 97.6
C=CC(=O)Nc1cccc(Sc2nc(Nc3ccc(N4CCN(C)CC4)cc3)ncc2Cl)c1 | 12.7% and 13.8% | 13.8 | 0.51 | 9.17 | 0.08 | 0.12 | 0.11 | 0.45
N#CCNC(=O)c1ccc(-c2ccnc(Nc3ccc(N4CCOCC4)cc3)n2)cc1 [Momelotinib (CYT387)] | 81.2% and 85.3% | 86.1 | 26.7 | 42.8 | 15 | 5.08 | 11 | 15.7
CCn1c(-c2nonc2N)nc2c(C#CC(C)(C)O)ncc(OC[C@H]3CCCNC3)c21 | 87.1% and 95.7% | 79.5 | 73 | 72.3 | 59.2 | 47.1 | 53.9 | 57.1
CC(/C=C1\SC(=S)N(CC(=O)O)C1=O)=C\c1ccccc1 [Epalrestat] | 99.9% and 110% | 107 | 104 | 102 | 106 | 103 | 102 | 95.3
Oc1ccc(/C=C/c2cc(O)cc(O)c2)cc1 [Resveratrol] | 83.1% and 92.7% | 91.6 | 70.1 | 79.6 | 73.4 | 80 | 67.2 | 72.8
CCOC(=O)OC(C)OC1=C(C(=O)Nc2ccccn2)N(C)S(=O)(=O)c2ccccc21 (stereo unspecified) [Ampiroxicam] | 96.8% and 104% | 92.4 | 101 | 95.9 | 93 | 95.9 | 104 | 96
Clc1cccc(Cl)c1NC1=NCCN1 [Clonidine hydrochloride (Catapres)] | 98.5% and 103% | 105 | 110 | 113 | 89.2 | 103 | 115 | 101
CC1=C[C@H](O)CC(C)(C)[C@H]1/C=C/C(C)=C/C=C/C(C)=C/C=C/C=C(C)/C=C/C=C(C)/C=C/C1=C(C)C[C@@H](O)CC1(C)C [lutein] | 99.5% and 98.9% | 95.8 | 88.7 | 100 | 88.8 | 110 | 103 | 107
CCCC(=O)Nc1cccc(NC(=O)c2ccccc2Br)c1 | 92.9% | 95.5 | 97.8 | 96.5 | 102 | 100 | 95.7 | 95
CCn1c(=O)c(-c2cc[nH]n2)cc2c(C)nc(N)nc21 | 54.4% and 68.5% | 65.7 | 43.5 | 35.6 | 29.2 | 26.4 | 13.8 | 20.5
Nc1ccc(S(=O)(=O)Nc2nccs2)cc1 [Sulfathiazole] | 104% and 98.6% | 95.4 | 95.8 | 107 | 103 | 102 | 96 | 105
O=c1[nH]c(=O)c2[nH]cnc2[nH]1 [2,6-Dihydroxypurine] | 107% and 100% | 104 | 106 | 110 | 101 | 107 | 101 | 109

SMILES | cell viability ([1]; SRSF2 genotype: SRSF2 P95H/wt) | cell viability ([1]; SRSF2 genotype: SRSF2 wt/wt) [%] | cell viability ([2]; SRSF2 genotype: SRSF2 P95H/wt) [%] | cell viability ([2]; SRSF2 genotype: SRSF2 wt/wt) [%] | cell viability ([3]; SRSF2 genotype: SRSF2 P95H/wt) [%] | cell viability ([3]; SRSF2 genotype: SRSF2 wt/wt) [%] | cell viability ([4]; SRSF2 genotype: P95H/wt) [%] | cell viability ([4]; SRSF2 genotype: wt/wt) [%]
Cc1ncc([N+](=O)[O-])n1CC(O)CCl (stereo unspecified) [Ornidazole] | 96.6% and 100% | 94.7 | 102 | 104 | 91.9 | 105 | 103 | 106
Nc1ccn([C@@H]2O[C@H](CO)[C@@H](O)[C@@H]2O)c(=O)n1 [Cytarabine hydrochloride] | 83.4% and 98.6% | 94.9 | 28.6 | 30.5 | 7.14 | 1.49 | 6.92 | 8.04
CO[C@]1(CC[C@@H](C)CO[C@@H]2O[C@H](CO)[C@@H](O)[C@H](O)[C@H]2O)O[C@H]2C[C@H]3[C@@H]4CC=C5C[C@@H](O[C@@H]6O[C@H](CO)[C@@H](O[C@@H]7O[C@@H](C)[C@H](O)[C@@H](O)[C@H]7O)[C@H](O)[C@H]6O[C@@H]6O[C@@H](C)[C@H](O)[C@@H](O)[C@H]6O)CC[C@]5(C)[C@H]4CC[C@]3(C)[C@H]2[C@@H]1C [Methylprotodioscin] | 0.68% and 0.5% | 1.3 | 0.54 | 0.79 | 0.52 | 0.56 | 0.5 | 0.54
C[C@H]1[C@H](C)CC[C@]2(C(=O)O)CC[C@]3(C)C(=CC[C@@H]4[C@@]5(C)CC[C@H](O)C(C)(C)[C@@H]5CC[C@]43C)[C@H]12 [Ursolic acid (Malol)] | 96.5% and 93.7% | 90.6 | 87.2 | 102 | 98.2 | 97 | 81.4 | 92.8
CC(=O)O[C@H](CC(=O)O)C[N+](C)(C)C [O-Acetyl-L-carnitine hydrochloride] | 112% and 110% | 110 | 110 | 110 | 101 | 108 | 105 | 104
CCN1CCN(c2cc3c(cc2F)c(=O)c(C(=O)O)cn3C2CC2)CC1 [Enrofloxacin] | 98.9% and 111% | 99.2 | 108 | 111 | 103 | 111 | 109 | 109
COc1cc(NS(=O)(=O)c2ccc(N)cc2)nc(OC)n1 [SulfadiMethoxine sodium] | 106% and 100% | 111 | 100 | 105 | 106 | 107 | 102 | 118
CCOC(=O)[C@H](CCc1ccccc1)N[C@@H](C)C(=O)N1Cc2cc(OC)c(OC)cc2C[C@H]1C(=O)O [Moexipril HCl] | 93.9% and 103% | 104 | 110 | 105 | 106 | 109 | 104 | 95.9
O=C(O)c1cc(C(=O)O)c(C(=O)N(Cc2cccc(Oc3ccccc3)c2)[C@H]2CCCc3ccccc32)cc1C(=O)O | 119% and 108% | 113 | 102 | 103 | 105 | 101 | 106 | 105
NCCNc1ccc(NCCN)c2c1C(=O)c1ccncc1C2=O [Pixantrone Maleate] | 18.2% and 23.9% | 20.5 | 10.7 | 7.14 | 0.24 | 0.35 | 0.25 | 0.85
O=C(O)C(Cc1ccccc1[N+](=O)[O-])=NNc1nc(-c2ccc(Cl)c(Cl)c2)cs1 | 95.8% and 93.5% | 87.9 | 94.2 | 114 | 91.8 | 92.2 | 84.8 | 94
CC1(C)OCCn2c1nc1c(N3CCOCC3)nc(-c3cnc(N)nc3)nc12 | 47.1% and 53.8% | 55 | 45.7 | 36 | 27.3 | 23.9 | 11.2 | 19.6
O=C(O)Cn1nnc(-c2cc(N3CCC(Oc4cc(F)ccc4Br)CC3)no2)n1 | 106% and 102% | 110 | 101 | 104 | 103 | 103 | 101 | 103
COc1cc2c(cc1OC)-c1cc3ccc(OC)c(OC)c3c[n+]1CC2 [Palmatine chloride] | 82.8% and 81.3% | 75.1 | 81 | 93 | 82.6 | 86 | 81.9 | 80.9
Fc1ccc(Cn2c(Cl)nc3ccccc32)cc1 [2-Chloro-1-(4-fluorobenzyl)benzimidazole] | 77.4% and 80.8% | 86.5 | 64.6 | 64.5 | 77.2 | 84 | 28.5 | 36.5
CCN1CCN(Cc2ccc(C(=O)Nc3ccc(C)c(Oc4ccc5c(c4)CC(=O)N5)c3)cc2C(F)(F)F)CC1 | 4.41% and 19.5% | 9.71 | 70.5 | 82.1 | 46.6 | 45 | 45 | 44.8
Cc1cc(=O)oc2cc(O)ccc12 [4-Methylumbelliferone (4-MU)] | 107% and 96.8% | 99.6 | 98.5 | 96.7 | 102 | 102 | 100 | 99.9
COc1c(C)c2c(c(O)c1C/C=C(\C)CCC(=O)OCCN1CCOCC1)C(=O)OC2 [Mycophenolate mofetil (CellCept)] | 50.6% and 48.7% | 45.1 | 45.4 | 43.6 | 9.99 | 2.92 | 13.5 | 12.2
CCn1c(=O)c(-c2ccc(Cl)cc2Cl)cc2cnc(Nc3ccc(N4CCNCC4)c(F)c3)nc21 | 1.46% and 1.57% | 3.22 | 4.24 | 2.21 | 0.53 | 0.81 | 0.95 | 1.2
CC[C@H]1OC(=O)[C@H](C)[C@@H](O[C@H]2C[C@@](C)(OC)[C@@H](O)[C@H](C)O2)[C@H](C)[C@@H](O[C@@H]2O[C@H](C)C[C@H](N(C)C)[C@H]2O)[C@](C)(OC)C[C@@H](C)C(=O)[C@H](C)[C@@H](O)[C@]1(C)O [Clarithromycin (Biaxin, Klacid)] | 105% and 111% | 107 | 99 | 102 | 99.6 | 104 | 108 | 91.7
CC(C)(C)C[C@@H]1N[C@@H](C(=O)N[C@H]2CC[C@H](O)CC2)[C@H](c2cccc(Cl)c2F)[C@]12C(=O)Nc1cc(Cl)ccc12 | 76.2% and 81.8% | 74.8 | 84.9 | 83.6 | 0.31 | 0.33 | 0.34 | 8.97
